# Structures can show the parent of a compound that is named as a salt. The full ranking holds about 2,000 compounds; the median of “fractional viability relative to vehicle” is about 0.91, and the lowest 2% start at about 0.045. The list comes from a sample in which the lowest values are over-represented; it also holds similar structures and randomly drawn compounds.
# Tested on: TYKNU
# Assay: fractional viability relative to vehicle; TYKNU is a high-grade serous ovarian cancer line; higher = less growth inhibition
# Conditions: 72 h
# Outline: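 TYKNU control cells or lentiCRISPRv2 knockout derivatives were plated at 500 cells per well in duplicate into drug-stamped 384-well plates holding a ~2100-compound library at 2 or 10 μM. Culture was in RPMI 1640 with 10% FBS at 37 °C in 5% CO2, with 72 h of drug treatment. Viability was measured by Cell Titer Glo luminescence, and the averaged duplicate treatment wells were normalised to duplicate control wells at the same plate position.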
# [1] = 2uM, genotype: DNM1L knockout (sgDNM1L #1)
# [2] = 2uM, genotype: sgCTRLA1 (non-targeting control)
# [3] = 10uM, genotype: DNM1L knockout (sgDNM1L #1)
# [4] = 10uM, genotype: sgCTRLA1 (non-targeting control)
SMILES,fractional viability [1],fractional viability [2],fractional viability [3],fractional viability [4]
COC(=O)N[C@H](C(=O)N1CCC[C@H]1c1ncc(-c2ccc(-c3ccc(-c4cnc([C@@H]5CCCN5C(=O)[C@@H](NC(=O)OC)C(C)C)[nH]4)cc3)cc2)[nH]1)C(C)C,1.04,1,0.511,0.654
CS(=O)(=O)CCNCc1ccc(-c2ccc3ncnc(Nc4ccc(OCc5cccc(F)c5)c(Cl)c4)c3c2)o1,1.08,1.02,0.179,0.303
C=CC(=O)Nc1ccc2ncnc(Nc3cccc(Br)c3)c2c1,0.927,0.921,0.248,0.317
C=CC(=O)Nc1ccc2ncnc(Nc3ccc(OCc4cccc(F)c4)c(Cl)c3)c2c1,0.704,0.853,0.044,0.0416
COCC(=O)NC/C=C/c1ccc2ncnc(Nc3ccc(Oc4ccc(C)nc4)c(C)c3)c2c1,1.07,1.08,0.886,1.06
Cc1c(Cn2c(C)nc3c(C(=O)O)cc(N4CCOCC4)cc32)cccc1C(F)(F)F,0.754,0.989,0.83,0.849
CC[C@@H]([C@H](C)O)n1ncn(-c2ccc(N3CCN(c4ccc(OC[C@@H]5CO[C@@](Cn6cncn6)(c6ccc(F)cc6F)C5)cc4)CC3)cc2)c1=O [Posaconazole],0.919,1.13,0.868,1.05
C=CC(=O)Nc1cccc(Sc2nc(Nc3ccc(N4CCN(C)CC4)cc3)ncc2Cl)c1,0.965,0.898,0.0379,0.0337
C=CC(=O)Nc1ccc(CN2C(=O)N(c3cc(OC)cc(OC)c3)Cc3cnc(Nc4ccc(N5CCN(C)CC5)cc4)nc32)cc1,0.926,0.803,0.0593,0.0423
C=CC(=O)Nc1cccc(Oc2nc(Nc3ccc(N4CCN(C)CC4)cc3OC)ncc2Cl)c1,0.754,0.963,0.345,0.492
C=CC(=O)Nc1cccc(Nc2nc(Nc3ccc(N4CCN(C(C)=O)CC4)cc3OC)ncc2C(F)(F)F)c1,0.528,0.856,0.24,0.235
C=CC(=O)Nc1cccc(Oc2nc(Nc3ccc(N4CCN(C)CC4)cc3)ncc2Cl)c1,0.338,0.355,0.157,0.146
CCC(=O)Nc1cccc(Oc2nc(Nc3ccc(N4CCN(C)CC4)cc3OC)ncc2Cl)c1,0.867,0.981,0.303,0.347
C[C@@H](Nc1cc(F)cc(F)c1)c1cc(C(=O)N(C)C)cc2c(=O)cc(N3CCOCC3)oc12,0.647,0.847,0.701,0.566
CN(C)C/C=C/C(=O)Nc1cc2c(Nc3ccc(F)c(Cl)c3)ncnc2cc1O[C@H]1CCOC1 [Afatinib (BIBW2992) Dimaleate],0.77,0.984,0.77,0.767
CN(C)C/C=C/C(=O)Nc1cc2c(Nc3ccc(F)c(Cl)c3)ncnc2cc1O[C@H]1CCOC1 [Afatinib (BIBW2992)],0.578,0.809,0.0953,0.0868
O=S(=O)(N=Cc1c(O)ccc2ccccc12)c1cccs1,0.71,0.953,0.696,0.77
NC(=O)c1noc([C@H](CCCC2CCCCC2)CC(=O)NO)n1,0.928,1.03,0.623,0.827
CNS(=O)(=O)Nc1nccc(Cc2c(C)c3ccc(Oc4ncccn4)cc3oc2=O)c1F,0.326,0.304,0.239,0.199
COc1cc2c(Oc3ccc4[nH]c(C)cc4c3F)ncnc2cc1OCCCN1CCCC1 [Cediranib (AZD2171)],0.99,0.847,0.0461,0.0421

SMILES,fractional viability [1],fractional viability [2],fractional viability [3],fractional viability [4]
COc1cc2ncnc(Nc3ccc(F)c(Cl)c3)c2cc1OCCCN1CCOCC1 [Gefitinib (ZD1839)],1,1.11,0.492,0.555
Cc1cc2c(F)c(Oc3ncnn4cc(OC[C@@H](C)O)c(C)c34)ccc2[nH]1,0.804,0.956,0.487,0.469
Cc1ncc(CCCN(C)C)cc1Nc1ncc2c(n1)-c1ccc(C(F)(F)F)cc1NC(=S)C2,0.211,0.231,0.259,0.251
CC(C)(C)C[C@@H]1N[C@@H](C(=O)N[C@H]2CC[C@H](O)CC2)[C@H](c2cccc(Cl)c2F)[C@]12C(=O)Nc1cc(Cl)ccc12,0.274,0.277,0.259,0.225
CCN(CC)CCN(Cc1ccc(-c2ccc(C(F)(F)F)cc2)cc1)C(=O)Cn1c(SCc2ccc(F)cc2)nc(=O)c2c1CCC2,0.329,0.569,0.0156,0.00842
CC(C)(C)C(=O)Nc1ccc2c(c1)C(=O)C(=O)c1ccccc1-2,0.175,0.0968,0.0236,0.0127
CC(=O)Nc1ccccc1 [Acetanilide],0.896,1.08,0.878,1.14
CCCc1nc(C(C)(C)O)c(C(=O)OCc2oc(=O)oc2C)n1Cc1ccc(-c2ccccc2-c2nnn[nH]2)cc1 [Olmesartan Medoxomil],0.907,0.929,1.1,1.02
"CC(C)(C)C#Cc1cc(N(C(=O)[C@H]2CC[C@H](C)CC2)[C@H]2CC[C@H](O)CC2)c(C(=O)O)s1 [VX-222 (VCH-222, Lomibuvir)]",0.983,1.03,0.818,0.95
NC(=O)c1cnc(N[C@@H]2CCCC[C@@H]2N)nc1Nc1cccc(-n2nccn2)c1,0.751,0.853,0.185,0.142
Fc1ccc(CNc2ncnc3ccc(F)cc23)cc1 [Spautin-1],0.675,0.763,0.67,0.447
NNC(=O)c1ccncc1 [Isoniazid],0.893,1.14,0.875,1.06
O=C(/C=C/c1ccc2ccccc2n1)c1ccncc1,0.0494,0.0683,0.0258,0.0162
O=C(NNc1ccccc1)c1ccncc1,0.723,0.931,0.801,0.659
Cc1ccc(NC(=O)Nc2cc(C(F)(F)F)ccc2F)cc1Nc1ccc2c(c1)NC(=O)/C2=C\c1ccc[nH]1,0.873,0.905,0.918,0.825
CCOC(=O)c1c(CSc2ccccc2)n(C)c2cc(Br)c(O)c(CN(C)C)c12 [Arbidol HCl],0.913,1.07,0.611,0.645
CCOC(=O)[C@H](CCc1ccccc1)N[C@@H](C)C(=O)N1C(=O)N(C)C[C@H]1C(=O)O [Imidapril HCl],0.976,1.1,0.958,1.17
CC(C)C[C@H](NC(=O)CNC(=O)c1cc(Cl)ccc1Cl)B1OC(=O)C(CC(=O)O)(CC(=O)O)O1,0.13,0.0935,0.0814,0.0756
COc1cccc2c1C(=O)c1c(O)c3c(c(O)c1C2=O)C[C@@](O)(C(C)=O)C[C@@H]3O[C@H]1C[C@H](N)[C@H](O)[C@H](C)O1 [Daunorubicin HCl],0.392,0.254,0.0554,0.0241
COc1cccc2c1C(=O)c1c(O)c3c(c(O)c1C2=O)C[C@@](O)(C(=O)CO)C[C@@H]3O[C@H]1C[C@H](N)[C@H](O)[C@H](C)O1 [Doxorubicin (Adriamycin)],0.377,0.212,0.437,0.323

SMILES,fractional viability [1],fractional viability [2],fractional viability [3],fractional viability [4]
CC(=O)[C@]1(O)Cc2c(O)c3c(c(O)c2[C@@H](O[C@H]2C[C@H](N)[C@H](O)[C@H](C)O2)C1)C(=O)c1ccccc1C3=O [Idarubicin HCl],0.362,0.165,0.042,0.021
Nc1cccc(S(=O)(=O)N2CCCN(S(=O)(=O)c3ccc4c(c3)OCCO4)CC2)c1,0.767,0.995,0.742,0.647
NCCCCCNCC12CC3CC(CC(C3)C1)C2 [IEM 1754 dihydrobroMide],0.967,0.972,0.91,0.898
CC(=O)Oc1cc2c(s1)CCN(C(C(=O)C1CC1)c1ccccc1F)C2 (stereo unspecified) [Prasugrel],1.14,1.21,0.897,1.08
C[C@@H]1COCCN1c1cc(C2([S@](C)(=N)=O)CC2)nc(-c2cc[nH]c3nccc2-3)n1,0.189,0.127,0.136,0.0834
CCCCCCCCCCCCCCCCn1cc[n+](Cc2ccccc2)c1C,0.134,0.104,0.0139,0.00629
Cc1nn(C)c(COc2ccc(N3CCN(S(=O)(=O)N(C)C)CC3)cc2)c1-c1cccc2c(CCCOc3cccc4ccccc34)c(C(=O)O)n(CCN3CCOCC3)c12,0.762,0.94,0.644,0.518
C[C@@H](Oc1cc(-c2cnn(C3CCNCC3)c2)cnc1N)c1c(Cl)ccc(F)c1Cl,0.669,0.73,0.128,0.126
CC[C@H]1[C@@H](O)[C@@H]2[C@H](CC[C@]3(C)[C@@H]([C@H](C)CCC(=O)O)CC[C@@H]23)[C@@]2(C)CC[C@@H](O)C[C@@H]12 [Obeticholic Acid],0.846,0.891,0.952,0.807
CC(C)(C)C(=O)C(Oc1ccc(Cl)cc1)n1ccnc1 (stereo unspecified) [Climbazole],0.805,1.06,0.641,0.924
CC(C)(C)c1cc(C(=O)C(C#N)=NNc2cccc(Cl)c2)no1,0.783,0.936,0.57,0.583
CCCC(=O)Nc1cccc(NC(=O)c2ccccc2Br)c1,1.11,1.19,0.939,1.21
CCc1ccc(OCc2ccccc2C(=O)Nc2ccc3nc(C)cc(N)c3c2)cc1,0.117,0.166,0.0139,0.00672
COc1cc2c(cc1OC)CN(CCc1ccc(NC(=O)c3cc(OC)c(OC)cc3NC(=O)c3cnc4ccccc4c3)cc1)CC2 [Tariquidar],0.769,1.05,0.158,0.555
Cn1c(=O)cc(N2CCC[C@@H](N)C2)n(Cc2ccccc2C#N)c1=O [Alogliptin],0.928,0.995,0.894,1.03
Cc1ncc([N+](=O)[O-])n1CC(O)CCl (stereo unspecified) [Ornidazole],1.42,1.24,1.25,1.37
O=C(N/N=C/c1ccc([N+](=O)[O-])o1)c1ccc(O)cc1 [Nifuroxazide],0.378,1.1,0.0463,0.0163
NC(=O)N/N=C/c1ccc([N+](=O)[O-])o1 [Nitrofural],1.34,1.13,1.26,1.2
CCOC(=O)c1ccc(N2NC(=O)C(=Cc3ccc([N+](=O)[O-])o3)C2=O)cc1,0.944,1.26,0.872,1.02

# Reference: the supplement of paper PMC5919970
